Screens: PubChem, SRMLSC
PMK inhibit: S. pneumoniae PMK inhibition; purified PMK, PK/LDH-coupled NADH absorbance 340 nm; inhibition, % at 10 µM; hit rate 0.49% among 65,000; AID 539;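 active = top-ranked compounds by inhibition in the single 10 µM screen, taking a fixed number of the strongest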;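 also: 0% = full reaction with DMSO carrier and 100% = background rate without enzyme reaction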
DPM-DC inhibit: inhibitors of Streptococcus pneumoniae diphosphomevalonate decarboxylase; purified DPM-DC, PK/LDH coupled NADH fluorescence; hit rate 0.49% among 65,000; calls only at 10 µM;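 active = the 320 compounds with the highest percent inhibition in the single-dose primary screen, excluding strongly autofluorescent ones, cut at about 32% in these data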;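 also: kinetic rate of NADH fluorescence loss reporting ADP formed by the decarboxylase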
Fluor 339 460: intrinsic fluorescence of library compounds, ex339/em460 – biochemical, MLSMR library, data from DPM-DC assay, artefact control, profiling panel | hit rate 5.5% among 65,000 | fluorescence fold increase at 10 µM | compound autofluorescence, ex339/em460 nm, NADH buffer; active compounds read high; 1 = no-compound wells, NADH background;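 active = at 10 µM, mean starting fluorescence two-fold or more over control wells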;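 also: signal is the first read of a kinetic run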
NADH coupling: blocks coupling enzymes of NAD/NADH assays. coupled PK/LDH NADH assays, four targets. IC50, µM (top dose mostly 10 µM), for the others: top-dose inhibition. hit rate 0.02% among 65,000. AID 774;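 active = single-dose screening hits from any of four coupled enzyme assays that gave an IC50 when retested across doses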;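 also: the DPM-DC format reads NADH fluorescence rather than 340 nm absorbance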
A340 absorber: absorbance at 340 nm; compound absorbance at 340 nm, fold over control; fold change at 10 µM; 65,000 tested, under 10 active;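 active = at 10 µM dose, initial 340 nm absorbance at least 2 fold that of control wells; inactive = change under 2 fold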;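 also: initial absorbance extrapolated from kinetic A340 decline of NADH oxidation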
MK inhibit: inhibitors of Streptococcus pneumoniae mevalonate kinase; purified MK, PK/LDH-coupled NADH absorbance 340 nm; inhibition, % at 10 µM; hit rate 0.48% among 65,000; AID 555;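 active = ranked among the strongest by inhibition in the single 10 µM screen, a fixed top-ranked set picked for dose follow-up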
The depositor's hits bear a star; i = inactive; nt = not tested or not shown; + = active, no number. An excerpt weighted towards active compounds, which were near 6.5% of everything screened.

SMILES	PMK inhibit	DPM-DC inhibit	Fluor 339 460	NADH coupling	A340 absorber	MK inhibit
CCOC(=O)c1c(SC)nc(SC)c2c1CCC2	11.0	i	1.08	4.0%	1.02	0.0
CN(C)S(=O)(=O)c1ccc(N2CCOCC2)nc1	8.0	i	1.14	8.0%	1.04	6.0
CCOC(=O)C1CCCN(Cc2ccccc2OCC)C1 (stereo not drawn)	0.0	i	1.1	14.0%	1.06	41.0*
O=C(NC1CC1)c1ccc2c(c1)ncn2C1CCCC1	28.0*	i	0.97	17.0%	0.99	2.0
CCOC(=O)c1sc2nc(-c3ccco3)c3c(c2c1N)CC(C)(C)OC3	0.0	i	1.97	11.0%	1.09	9.0
COc1ccc(-c2c(N)nnc3c2[nH]c2ccccc23)cc1OC	11.0	nt	4.59*	12.0%	1.04	12.0
O=c1nc2n(c3c4c(sc13)CCC4)CCC2	0.0	i	1.13	6.0%	0.96	17.0
O=C(NCC(=O)N(CC1CCCO1)C(C(=O)NC1CCCC1)c1cccnc1)c1ccco1 (stereo not drawn)	16.0	i	1.03	5.0%	1.01	0.0
O=C(C(c1ccccc1)c1ccccc1)N1CCN(Cc2ccncc2)CC1	4.0	i	1.1	13.0%	1.03	34.0
CCCCOc1ncnc2c1[nH]c1ccc(F)cc12	12.0	i	2.68*	4.0%	1.05	0.0
Cc1cccc(C2Nc3ccccc3C(=O)N2c2ccccc2)n1 (stereo not drawn)	3.0	nt	2.16*	3.0%	1.05	3.0
Cn1cnc2c(sc3nc(N4CCOCC4)c4c(c32)CC(C)(C)OC4)c1=O	10.0	nt	1.99	11.0%	1.1	11.0
CCOC(=O)CS(=O)(=O)c1nc(-c2ccccc2)cc(C(F)(F)F)n1	6.0	i	1.04	4.0%	0.98	10.0
N#Cc1nc(-c2ccc(F)cc2)oc1N1CCCC1	12.0	nt	2.35*	7.0%	1.05	2.0
CC1CCN(CCCNC(=O)c2n[nH]c(=O)c3ccccc23)CC1	0.0	i	1.07	1.0%	1.06	2.0
Cc1nc(-c2ccccc2)cc(=O)[nH]1	10.0	i	1.12	5.0%	1.02	4.0
CCCCC(CC)C(=O)NCCCN1CCN(CCCNC(=O)C(CC)CCCC)CC1 (stereo not drawn)	13.0	i	1.1	7.0%	1.04	9.0
N#Cc1nc(COc2ccc(F)cc2)oc1N1CCCC1	10.0	i	1.09	6.0%	0.98	7.0
CCNc1nc(NC(C)(C)C)nc(N(C#N)CC)n1	25.0*	i	1.03	8.0%	0.98	0.0
CCN(CC)C(=O)C1CCCN(C/C(C)=C/c2ccccc2)C1 (stereo not drawn)	26.0*	i	1.08	21.0%	1.06	36.0
CCOc1cc2[nH]c(=O)n(CC3CCC(C(=O)NC(C)CC)CC3)c(=O)c2cc1OCC (stereo not drawn)	0.0	i	2.73*	5.0%	1.06	2.0
CCOc1ccccc1N1CCN(S(=O)(=O)c2ccc3c4c(cccc24)C(=O)N3)CC1	8.0	i	1.29	8.0%	1.1	3.0
COc1cccc2cc(-c3nc(-c4cccs4)cs3)c(=O)oc12	8.0	nt	4.58*	11.0%	1.04	13.0
Cc1ccc(-c2cc(-c3ccc(C)o3)nc(N)c2C#N)cc1	0.0	nt	3.8*	6.0%	1.01	12.0
COC(=O)C1CCN(C(=O)c2ccccc2Oc2ccccc2)CC1	5.0	i	1.13	2.0%	1.05	0.0
SMILES	PMK inhibit	DPM-DC inhibit	Fluor 339 460	NADH coupling	A340 absorber	MK inhibit
O=C(NCC1COc2ccccc2O1)C1CCC(CNc2c(N3CCCCC3)c(=O)c2=O)CC1 (stereo not drawn)	12.0	i	1.08	4.0%	1.04	1.0
CC(=O)Nc1c(-c2ccc(F)cc2)nc2ccccn12	1.0	nt	1.73	1.0%	1.01	4.0
CSc1nc(NC(C)=O)nc(C)c1Cl	5.0	i	1.12	2.0%	1.02	0.0
CC(NS(=O)(=O)c1ccccc1)C(c1cccs1)N1CCN(C)CC1 (stereo not drawn)	11.0	i	1.08	2.0%	1.01	0.0
CCC(NC(=O)c1ccccc1O)c1ccccc1 (stereo not drawn)	9.0	nt	3.67*	10.0%	1.01	10.0
COc1ccc(C)cc1N(C(=O)CNC(=O)c1ccco1)C(C(=O)NC1CCCC1)c1cccnc1 (stereo not drawn)	3.0	i	1.1	3.0%	1.01	6.0
Cc1cc(C)c(NC(=O)CN2CCN3CCCC3C2)c(C)c1 (stereo not drawn)	17.0	i	1.09	9.0%	0.97	10.0
Cc1ccc2nc(C(O)C(O)c3nc4ccc(C)cc4[nH]3)[nH]c2c1 (stereo not drawn)	13.0	i	1.17	5.0%	1.03	1.0
c1ccc(-c2oc3ncnc(NCCCN4CCOCC4)c3c2-c2ccccc2)cc1	13.0	nt	3.75*	12.0%	1.08	10.0
CC1CCc2cc(F)cc3c(=O)c(C(=O)O)cn1c23 (stereo not drawn)	2.0	i	1.03	6.0%	1.01	12.0
CC(Oc1ccc(Cl)cc1Cl)C(=O)Nc1ccc2oc(-c3ccncc3)nc2c1 (stereo not drawn)	5.0	nt	3.83*	9.0%	1.02	12.0
COc1ccc(-c2nnc(-c3cccnc3)o2)cc1OC	0.0	i	1.61	4.0%	1.07	6.0
O=C(Nc1sc2c(c1C(=O)O)CCCC2)c1cccs1	8.0	i	1.08	5.0%	1.14	8.0
Cc1c(NC(=O)Cn2cnc3c(=O)n(C)c(=O)n(C)c32)cccc1-c1nc2ccccc2o1	0.0	i	1.1	0.0%	1.05	1.0
CC(=O)C(C)Oc1ccc2c3c(c(=O)oc2c1C)CCCC3 (stereo not drawn)	5.0	nt	3.83*	10.0%	1.01	15.0
O=S(=O)(Nc1ccc(C(F)(F)F)cc1)c1cnc[nH]1	8.0	+	0.63	20.0%	0.99	12.0
COc1ccc(-c2cc(C(F)(F)F)n3nc(C(=O)N4CCCC4)cc3n2)cc1	12.0	nt	2.2*	8.0%	1.11	3.0
CCOC(=O)C1CCCN(Cc2ccc(OC)cc2OC)C1 (stereo not drawn)	0.0	i	1.13	16.0%	1.07	49.0*
COc1cc(-c2nc3cnccn3c2Nc2ccccc2)ccc1O	2.0	nt	2.11*	3.0%	1.12	3.0
CN(C)S(=O)(=O)c1cccc(C(=O)C2=C3SC=C(c4ccccc4)N3CC2)c1	0.0	+	1.08	37.0%	1.08	10.0
CCOC(=O)Cc1csc(NC(=O)CSc2ncnc3c2cnn3-c2ccc(OC)cc2)n1	12.0	i	2.45*	9.0%	0.99	11.0
CN(C)c1ccc(NC(=O)Cn2cc3c(n2)CCCC3)cc1	7.0	i	1.04	1.0%	1	0.0
O=C(CN1C(=O)COc2ccccc21)N(Cc1cccnc1)Cc1ccccc1F	15.0	i	1.01	2.0%	0.99	0.0
CC(C)Cc1nnc(NS(=O)(=O)c2ccc(Cl)cc2)s1	6.0	i	1.08	1.0%	1	1.0
COc1ccccc1NC(=O)c1cc(Sc2nncn2C)nc2ccccc12	3.0	i	1.09	1.0%	1.05	0.0
CCOC(=O)c1oc2ccccc2c1NC(=O)COc1cccc(OC)c1	11.0	i	2.92*	8.0%	1.07	3.0
CCN1CC=C2C(C#N)=C(N)C(C#N)(C#N)C(CCc3ccccc3)C2C1 (stereo not drawn)	6.0	nt	5.1*	7.0%	1.05	8.0
